According to PubChem BioAssay (NCI):
The panel holds about 79,000 compounds, 15% with a hit somewhere; the sample as a whole holds those more often. Activity calls are given as the source filed them. Cut-off read from the data, not from the text of the source: active = growth inhibition above about 70%; inactive = the rest.

experiment: NCI Yeast Anticancer Drug Screen. Data for the mlh1 rad18 strain (AID 175); conditions: S. cerevisiae mlh1 rad18 strain growth inhibition; at 50.0 µM; hits give high values
Method: Growth inhibition of yeast strains with defined genetic alterations is measured as a screen for potential anti-cancer activity. Selected strains with alterations in DNA damage repair or cell cycle control were exposed to compounds and growth inhibition was measured relative to vehicle treated controls. The strain used in this assay is mlh1 rad18

Q: Which growth inhibition does the source give for `CN(C)C=Nc1cccc2cnccc12` here?
A: -16.7% (inactive)

Q: Which growth inhibition does the source give for `CC(C)(C#N)C(C)(C)c1cnc2ccccc2c1` here?
A: -12.4% (inactive)

Q: With `CC(=O)NC1CC2c3ccccc3C1([N+](=O)[O-])c1ccccc12` (stereo not given) as the molecule, how does the growth inhibition read?
A: -3.9% (inactive)

Q: For `N#C/C(=C\c1cccs1)C(=O)c1ccco1`, which growth inhibition is on record?
A: -5.85% (inactive)

Q: With `CN(C)c1nc2oc(-c3ccccc3)c(-c3ccccc3)c2c2nncn12` as the molecule, how does the growth inhibition read?
A: -22.5% (inactive)

Q: Which growth inhibition does the source give for `Cc1nnc2n(c1=O)CCCN2C` here?
A: 13.4% (inactive)

Q: With `CC1(C)[C@H](C(=O)O)N2C(=O)[C@@H](NC(=O)C(c3ccccc3)c3ccccc3)[C@H]2S1=O` (stereo not given in full) as the molecule, how does the growth inhibition read?
A: 4.85% (inactive)

Q: With `Oc1ccc2ccccc2c1Br` as the molecule, how does the growth inhibition read?
A: 35.6% (inactive)

Q: For `CC(C)/C=C1\CCC(CN2CCCC2)C1=O` (stereo not given), which growth inhibition is on record?
A: 63.5% (inactive)

Q: For `CN1C(=O)C(=O)OC1=C(c1ccccc1)c1ccccc1`, which growth inhibition is on record?
A: -18.2% (inactive)

Q: With `COc1ccc(CCc2nccn2C)cc1OC` as the molecule, how does the growth inhibition read?
A: -32.2% (inactive)

Q: With `CC(C)CN(CC(C)C)C(=S)[S-].CC(C)CN(CC(C)C)C(=S)[S-].[Zn]` as the molecule, how does the growth inhibition read?
A: 32.4% (inactive)

Q: With `Cc1ccc(-c2nc3ccccc3c(=O)o2)cc1` as the molecule, how does the growth inhibition read?
A: 14.3% (inactive)

Q: With `O=C(O)c1c(Br)c(Br)c(Br)c(Br)c1C(=O)Nc1ccc(Cl)cc1C(F)(F)F` as the molecule, how does the growth inhibition read?
A: 13.3% (inactive)

Q: Which growth inhibition does the source give for `C(=NCc1ccccc1)c1ccccc1-c1ccccc1C=NCc1ccccc1` here?
A: 98.1% (active)

Q: For `O=C1c2ccccc2-c2ccc3c4ccc5c6c(ccc(c7ccc1c2c73)c64)C(=O)c1ccccc1-5`, which growth inhibition is on record?
A: 37.5% (inactive)

Q: With `C(=C/c1ccc(-c2ccccc2)cc1)/C=C/c1ccc(-c2ccccc2)cc1` as the molecule, how does the growth inhibition read?
A: 17.9% (inactive)

Q: Which growth inhibition does the source give for `COc1ccc(C2=Nc3c(nc(SC)[nH]c3=O)NC(c3ccccc3)C2)cc1` (stereo not given) here?
A: -3.15% (inactive)

Q: For `C=CCNC(=S)NNC(=S)NCC=C`, which growth inhibition is on record?
A: 22.2% (inactive)

Q: Which growth inhibition does the source give for `Cc1ccc(N=C2N=C(N3CC(C)OC(C)C3)c3ccccc32)cc1` (stereo not given) here?
A: -21.4% (inactive)

Q: Which growth inhibition does the source give for `O=c1c2c(oc(=Nc3ccccc3)n1-c1ccccc1)CC1(CCCCC1)C2` here?
A: -4.2% (inactive)

Q: Which growth inhibition does the source give for `CCC(=O)c1cc(-c2cc(C(=O)CC)[nH]n2)n[nH]1` here?
A: 3.85% (inactive)

Q: Which growth inhibition does the source give for `CC1=NN(c2cccc([N+](=O)[O-])c2)C(=O)C1` here?
A: 32.6% (inactive)

Q: Which growth inhibition does the source give for `C/C=C/C=N/SC(c1ccccc1)(c1ccccc1)c1ccccc1` here?
A: 13.6% (inactive)

Q: For `Cc1cc2c(c3ccccc13)C(O)c1ccccc1-2` (stereo not given), which growth inhibition is on record?
A: -9.25% (inactive)

Q: With `CC(=O)OCC1C(OC(C)=O)C(OC(C)=O)C(n2cnc3c(N)ncnc32)N1C(C)=O` (stereo not given) as the molecule, how does the growth inhibition read?
A: 4.35% (inactive)

Q: With `Nc1nc(-c2ccccc2)nc2nc3[nH]c(=O)[nH]c(=O)c3nc12` as the molecule, how does the growth inhibition read?
A: 2.95% (inactive)

Q: Which growth inhibition does the source give for `O=C1NC(O)c2cccc(F)c2O1` (stereo not given) here?
A: 58.9% (inactive)

Q: With `CC1OC(OCc2ccc(-c3ccccc3)cc2)CC(N)C1O` (stereo not given) as the molecule, how does the growth inhibition read?
A: 2.9% (inactive)

Q: Which growth inhibition does the source give for `COc1ccc(/C(Br)=C2\OC(=O)c3ccccc32)cc1` here?
A: -6.9% (inactive)

Q: For `Cc1ccnn1CCc1ccc(Cl)cc1Cl`, which growth inhibition is on record?
A: -4.55% (inactive)

Q: Which growth inhibition does the source give for `CN(C)CCCC[N+](C)(C)Cc1ccc(C[N+](C)(C)CCCC[N+](C)(C)Cc2ccc(CCl)cc2)cc1` here?
A: -3.55% (inactive)

Q: Which growth inhibition does the source give for `O=[N+]([O-])c1ccc(Oc2c3ccccc3nc3ccccc23)cc1` here?
A: 14.4% (inactive)

Q: For `C[C@]12CCC(=O)C=C1CC[C@@H]1C2=CC[C@]2(C)/C(=C\CO)CC[C@@H]12`, which growth inhibition is on record?
A: 9.4% (inactive)

Q: With `CC(Oc1cc(Cl)c(Cl)cc1Cl)C(=O)NC(Cc1ccccc1)C(=O)O` (stereo not given) as the molecule, how does the growth inhibition read?
A: 5.8% (inactive)

Q: With `O=C(Nc1ccc(C(=O)O)cc1)Nc1cccc(F)c1` as the molecule, how does the growth inhibition read?
A: 13.8% (inactive)

Q: With `CN(CCCCl)Cc1ccccc1` as the molecule, how does the growth inhibition read?
A: -7.55% (inactive)

Q: For `O=C1NC(CN2CCCCC2)C(=O)NC1CN1CCCCC1` (stereo not given), which growth inhibition is on record?
A: 0% (inactive)

Q: Which growth inhibition does the source give for `CCN(CC)CCN1C(=O)c2cccc3cc(N)cc(c23)C1=O` here?
A: 2.2% (inactive)

Q: For `CC1(C)Cc2[nH]c3ccccc3c(=O)c2-c2nc3ccccc3c(=O)n21`, which growth inhibition is on record?
A: -12.9% (inactive)
